In the supplement of paper PMC12350171:
Structures can show the parent of a compound that is named as a salt. Unmarked numbers belong to inactive results.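 The calls were made as follows: active = AUC significantly below DMSO controls by Student t-fit with adjusted P under 0.01; inactive = not significantly reduced.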

What follows are compounds tested on Haemophilus parainfluenzae (assay: growth AUC normalised to DMSO control (fraction of control); higher = less growth inhibition, active = hit call of the paper). Conditions: 20 µM.
Summary of the method: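 Pathogens were passaged twice under anaerobic conditions, then inoculated into pre-reduced mGAM plates at a starting OD578 of 0.01, with compound at 20 μM and 1% DMSO, and sealed with breathable membranes. For Haemophilus parainfluenzae, the medium was supplemented with hemin and NAD. OD578 was read every hour for 24 h in three biological replicates. Growth-curve AUC was calculated by the trapezoidal rule up to the exponential-to-stationary transition and normalised to DMSO controls on the same plate.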
In the case of `C[C@H](CCC(=O)O)[C@H]1CC[C@H]2[C@@H]3CC[C@@H]4C[C@H](O)CC[C@]4(C)[C@H]3CC[C@]12C` [Lithocholic acid], the “growth AUC normalised to DMSO control” value is reported as 1.04. For `CN(C)[C@@H]1C(=O)C(C(N)=O)=C(O)[C@@]2(O)C(=O)C3=C(O)c4c(O)ccc(Cl)c4[C@@H](O)[C@H]3C[C@@H]12` [Demeclocycline hydrochloride], the “growth AUC normalised to DMSO control” value was 0.0384 (active). In the case of `NNC(=O)c1ccncc1` [Isoniazid], the “growth AUC normalised to DMSO control” value is reported as 1.09. With `CCC1(c2ccccc2)C(=O)NCNC1=O` [Primidone] the “growth AUC normalised to DMSO control” value was 0.953. With `O=C(O)c1ccccc1Nc1cccc(C(F)(F)F)c1` [Flufenamic acid] the “growth AUC normalised to DMSO control” value was 0.932. `CN1[C@@H]2CC[C@H]1C[C@@H](OC(=O)c1c[nH]c3ccccc13)C2` [Tropisetron hydrochloride] was tested, and the “growth AUC normalised to DMSO control” value was 1. In the case of `CC(c1cc2ccccc2s1)N(O)C(N)=O` (centres undefined) [Zileuton], the “growth AUC normalised to DMSO control” value is reported as 0.909. For `NCCNCCNCCNCCN` [Tetraethylenepentamine pentahydrochloride], the “growth AUC normalised to DMSO control” value was 0.971. With `O=S(=O)(O)c1cc(O)ccc1O` [Ethamsylate diethylammonium salt] the “growth AUC normalised to DMSO control” value was 0.98. `CC(C)(C)NCC(O)c1ccc(O)c(CO)c1` (centres undefined) [Salbutamol] was tested, and the “growth AUC normalised to DMSO control” value was 0.895. With `CCN1C(=O)NC(c2ccccc2)C1=O` (centres undefined) [Ethotoin] the “growth AUC normalised to DMSO control” value was 1.01. `CN(C)CCCO[C@@H]1[C@H]2OC(C)(C)O[C@H]2O[C@@H]1[C@H](O)CO` [Amiprilose hydrochloride] was tested, and the “growth AUC normalised to DMSO control” value was 0.963. With `CCOc1ccc2ccccc2c1C(=O)N[C@@H]1C(=O)N2[C@@H]1SC(C)(C)[C@@H]2C(=O)O` [Nafcillin sodium salt monohydrate] the “growth AUC normalised to DMSO control” value was 0.899. With `O=C(CCCCCCC(=O)Nc1ccccc1)NO` [Vorinostat] the “growth AUC normalised to DMSO control” value was 1.07. For `CCCNCC(O)COc1ccccc1C(=O)CCc1ccccc1` (centres undefined) [Propafenone hydrochloride], the “growth AUC normalised to DMSO control” value was 1.01. `CCN1CCCC1CNC(=O)c1cc(S(=O)(=O)CC)c(N)cc1OC` (centres undefined) [Amisulpride] was tested, and the “growth AUC normalised to DMSO control” value was 0.997. With `O=c1n(CCCN2CCN(c3cccc(Cl)c3)CC2)nc2ccccn12` [Trazodone hydrochloride] the “growth AUC normalised to DMSO control” value was 0.98. For `O=C1NCN(c2ccccc2)C12CCN(CCCC(c1ccc(F)cc1)c1ccc(F)cc1)CC2` [Fluspirilene], the “growth AUC normalised to DMSO control” value was 1.05. In the case of `CC1(C)O[C@@H]2[C@@H](CO[C@@]3(COS(N)(=O)=O)OC(C)(C)O[C@@H]23)O1` [Topiramate], the “growth AUC normalised to DMSO control” value is reported as 1.03. With `CCn1nc(C(=O)O)c(=O)c2cc3c(cc21)OCO3` [Cinoxacin] the “growth AUC normalised to DMSO control” value was 0.294 (active). For `CC(=O)OCC(=O)[C@@]12OC3(CCCC3)O[C@@H]1C[C@H]1[C@@H]3CCC4=CC(=O)C=C[C@]4(C)[C@@]3(F)[C@@H](O)C[C@@]12C` [Amcinonide], the “growth AUC normalised to DMSO control” value was 1.03. In the case of `CCCCC(O)c1ccccc1` (centres undefined) [Fenipentol], the “growth AUC normalised to DMSO control” value is reported as 0.989. In the case of `CCCc1cc(C(N)=S)ccn1` [Prothionamide], the “growth AUC normalised to DMSO control” value is reported as 1.04. For `NC(N)=Nc1nc(CSCC/C(N)=N/S(N)(=O)=O)cs1` [Famotidine], the “growth AUC normalised to DMSO control” value was 0.975. For `CNCC(O)c1ccc(O)c(O)c1` (centres undefined) [Racepinephrine hydrochloride], the “growth AUC normalised to DMSO control” value was 1.06. For `Cc1cc(CC(=O)O)n(C)c1C(=O)c1ccc(Cl)cc1` [Zomepirac sodium salt], the “growth AUC normalised to DMSO control” value was 0.993. With `CCCCC[C@H](O)/C=C/[C@H]1[C@H](O)CC(=O)[C@@H]1CCCCCCC(=O)O` [Alprostadil] the “growth AUC normalised to DMSO control” value was 0.903. With `CCN(CC)CCCC(C)Nc1c2ccc(Cl)cc2nc2ccc(OC)cc12` (centres undefined) [Quinacrine dihydrochloride hydrate] the “growth AUC normalised to DMSO control” value was 0.879. With `O=C(OCCOCCO)c1ccccc1Nc1cccc(C(F)(F)F)c1` [Etofenamate] the “growth AUC normalised to DMSO control” value was 0.992. `CCCNC(C)(C)COC(=O)c1ccccc1` [Meprylcaine hydrochloride] was tested, and the “growth AUC normalised to DMSO control” value was 1.03. With `CC(=O)Oc1cccc2c1C(=O)c1c(OC(C)=O)cc(C(=O)O)cc1C2=O` [Diacerein] the “growth AUC normalised to DMSO control” value was 0.779 (active). For `CCOC(=O)[C@H](CCc1ccccc1)N[C@@H](C)C(=O)N1CCC[C@H]1C(=O)O` [Enalapril maleate], the “growth AUC normalised to DMSO control” value was 1.03. In the case of `COCC(=O)Nc1c(I)c(C(=O)NCC(O)CO)c(I)c(C(=O)N(C)CC(O)CO)c1I` (centres undefined) [Iopromide], the “growth AUC normalised to DMSO control” value is reported as 1.03. In the case of `NS(=O)(=O)c1cc2c(cc1Cl)N=CNS2(=O)=O` [Chlorothiazide], the “growth AUC normalised to DMSO control” value is reported as 1.01. In the case of `C[C@@H]1C[C@H]2[C@@H]3C[C@H](F)C4=CC(=O)C=C[C@]4(C)[C@@]3(F)[C@@H](O)C[C@]2(C)[C@@]1(O)C(=O)CO` [Flumethasone], the “growth AUC normalised to DMSO control” value is reported as 1. For `Cn1cnc([N+](=O)[O-])c1Sc1ncnc2[nH]cnc12` [Azathioprine], the “growth AUC normalised to DMSO control” value was 1.11. With `CC/C(=C(\c1ccccc1)c1ccc(OCCN(C)C)cc1)c1ccccc1` [Tamoxifen citrate] the “growth AUC normalised to DMSO control” value was 0.997. For `C[C@@H]1CN(c2c(F)c(N)c3c(=O)c(C(=O)O)cn(C4CC4)c3c2F)C[C@H](C)N1` [Sparfloxacin], the “growth AUC normalised to DMSO control” value was 0.0765 (active). For `O=c1[nH]c(=O)n([C@H]2C[C@H](O)[C@@H](CO)O2)cc1F` [Floxuridine], the “growth AUC normalised to DMSO control” value was 0.0967 (active).
